# Screening results: PubChem, several laboratories
# rCAG binder = binders of r(CAG) RNA repeats, primary screen, biochemical, fluorescence. actives 1.3% (n = 370,000). inhibition, % at 3 µM. r(CAG) RNA repeat, TO-PRO-1 dye displacement fluorescence. AID 651821, 2012;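 active = inhibition above the plate cutoff, the mean of all test compounds on that plate plus 3 SD, cut at about 35% in these data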;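 note: 0% = DMSO alone and 100% = 100 µM mitoxantrone as full dye displacement; higher means more dye released from RNA so lower well fluorescence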
# FAS TE block = FAS thioesterase domain inhibitors, primary screen, biochemical, fluorescence intensity, uHTS. AID 602261, 2012. inhibition, % at 15 µM. actives 0.67% (n = 360,000). recombinant FAS-TE, OMFH fluorogenic substrate, fluorescence endpoint;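 active = compounds whose normalised, plate-corrected inhibition of enzyme fluorescence in the single-dose primary screen is 50% or more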;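 note: 0% = DMSO with enzyme and 100% = substrate without enzyme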
# GRIN3A LBD mod = binders of NR3A ligand-binding domain, primary screen, biophysical, differential scanning fluorimetry, uHTS; Glutamate receptor ionotropic, NMDA 3A (GRIN3A) ligand-binding domain; NR3A LBD differential scanning fluorimetry, Tm shift; 0% = protein alone, 100% = glycine-bound protein; Tm shift relative to glycine control, % at 25 µM; actives 2.5% (n = 340,000);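 active = melting temperature shift of at least 10% of the positive control shift, at one fixed dose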
# NadD block = inhibitors of S. aureus NadD, primary screen, biochemical, colorimetric, uHTS; purified NadD enzyme, colorimetric absorbance read-out; inhibition, % at 20 µM; actives 0.78% (n = 360,000); AID 602399, 2012; in the data active = inhibition above about 26%
# FAS-TE inh conf = FAS thioesterase domain inhibitors, confirmation, biochemical, fluorescence intensity, single concentration. shares compounds with FAS TE block. recombinant FAS-TE, OMFH fluorogenic substrate. inhibition, % at 15 µM. actives 45% (n = 2,300). AID 624325, 2012;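 active = compounds inhibiting the enzyme by at least 50% at 15 µM in any one of the replicates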;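 note: 0% = enzyme with DMSO only and 100% = wells lacking enzyme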
# Starred values were filed as active, the others as inactive; · = no result given. Hits are enriched below; roughly 4.3% of the tested compounds scored in any of these assays.
SMILES,rCAG binder,FAS TE block,GRIN3A LBD mod,NadD block,FAS-TE inh conf
CCOc1cccc2cc(C(=O)NCCC3=CCCCC3)c(=O)oc12,-2.8,87.2*,0.6,-11.4,74.5*
COC(=O)[C@]12C[C@H](CC(=O)NCCCCc3ccccc3)C(=O)N(Cc3ccco3)C1=C[C@H](COCc1ccccc1)O[C@@H]2C,6.1,·,·,·,·
CN1CCN(c2ccc([N+](=O)[O-])cc2/C=N/NC(=O)c2ccc(F)cc2)CC1,-3.6,51.8*,-5.6,-6.0,50.6*
Cc1cc2c(cc1C)C(c1cccc([N+](=O)[O-])c1)CC(=O)N2 (stereo unspecified),0.2,59.7*,-2.7,-1.3,79.4*
O=S1(=O)c2ccc(N3CC[C@@H](O)C3)cc2O[C@@H]2CCN1C2,4.8,·,·,·,·
CC(=O)C1=C(NC(=O)c2ccc(C(F)(F)F)cc2)C[C@@H]2[C@H]1C2(C)C,-7.6,16.0,1.4,9.8,·
CCCC12CN(C(=O)c3ccc([N+](=O)[O-])cc3)CC(C)(CN(C(=O)c3ccc([N+](=O)[O-])cc3)C1)C2=O,-0.4,55.1*,-4.9,-4.2,62.3*
CC(=O)Nc1cccc(NC(=O)CCCC2CCCCC2)c1,-6.4,4.3,-13.8,-5.4,·
COc1ccc(S(=O)(=O)Nc2cccc3ccc(O)cc23)cc1,8.4,4.6,-1.7,-4.7,·
C/C(=N\NS(=O)(=O)c1ccc(Cl)c([N+](=O)[O-])c1)c1cc2ccccc2o1,8.4,53.9*,9.8,1.8,59.1*
CC1(C)C([N+](=O)[O-])C(c2ccc(Cl)cc2)NC(c2ccc(Cl)cc2)C1[N+](=O)[O-] (stereo unspecified),2.6,65.6*,-0.2,1.7,37.4
Cc1ccc2nc(-c3ccccc3)cn2c1,1.1,-8.4,-0.7,-4.9,·
CCCC(=O)N1CCC[C@]2(CC[C@@H](CCC#N)O2)C1,0.7,·,·,·,·
O=C(OC12CCCN(C1)/C(=C/c1ccccc1)C2)C1CCCCC1 (stereo unspecified),3.6,·,·,·,·
Cc1cc(SCC(=O)Nc2ccc(O)cc2)n2nc(C)c(-c3ccccc3)c2n1,21.2,5.3,7.3,2.1,·
Cc1ccccc1CN1CCCCC(NC(=O)c2cccc([N+](=O)[O-])c2)C1=O (stereo unspecified),0.5,·,·,·,·
CC1CCN(S(=O)(=O)c2ccc(NC(=O)N3c4ccccc4Sc4ccccc43)cc2)CC1,3.4,61.9*,2.1,9.0,15.4
O=C(CN1CCOCC1)N/N=C/c1c(O)ccc2ccccc12,-2.6,-6.1,1.4,-2.0,·
COC[C@H]1CCCN1c1cccc2c1S(=O)(=O)N1CC[C@H](C1)O2,2.3,·,·,·,·
O=C1CC(O)C(Cc2ccccc2)N1 (stereo unspecified),1.6,·,·,·,·
Cc1cccc(C2=NN(c3ccccc3)[C@@H](C(=O)N3CCOC3=O)[C@@H]2c2ccc(Cl)cc2)c1,12.6,56.2*,10.6*,14.5,17.8
CN(C)S(=O)(=O)c1ccc(N2CCCC2)c(C(=O)Nc2nc3ccc(F)cc3s2)c1,5.4,70.9*,-17.7,16.8,21.9
CCOC(=O)c1cc2occc2n1Cc1c(F)cccc1Cl,5.4,16.1,0.1,8.8,·
CN1CCN(c2ccc3c(c2)Oc2ccccc2CN(Cc2cn(Cc4ccc(C(F)(F)F)cc4)nn2)S3(=O)=O)CC1,6.9,·,·,·,·
C[C@@]12C(=O)Nc3cc(F)ccc3C(=O)N1[C@H]1c3ccccc3OC[C@@H]1[C@@H]2c1ccccc1,·,68.8*,-6.0,6.6,47.6*
Cc1cccc(C(=O)Oc2ccc(/C=N/NC(=O)c3ccc(O)cc3)cc2)c1,7.0,2.8,23.0*,6.7,·
COc1cc(NC(=O)c2cc3nc(-c4ccccc4)cc(-c4ccccc4)n3n2)cc(OC)c1OC,1.0,51.5*,-22.1,-5.5,5.7
O=C(Nc1ccccc1[N+](=O)[O-])OCC=Cc1ccccc1,2.5,55.3*,·,-0.2,59.1*
